# Experimental data reported in PubChem BioAssay AID1851 (National Center for Advancing Translational Sciences (NCATS), 2009).
# Among all 16,000 compounds or so, about 5,800 (36%) were called active. About 23% were inconclusive and are not listed. The list shows a part of the results. A number with no mark means an inactive call. Calls come from the whole dose curve; as a rule, active = well fitted curve in the direction sought with a large enough effect; inconclusive = small, poorly fitted or top-dose-only effect, or effect the other way; inactive = no such curve, though single readings can be large or run the other way.
# Target: Cytochrome P450 2C19 (Homo sapiens) (UniProt P33261)
# Experiment: Cytochrome panel assay with activity outcomes
# Conditions: recombinant CYP, pro-luciferin dealkylation, luminescence, p450-cyp2c19; series mostly up to 57.1 µM
# % is set by controls: 0 for no effect and ±100 for the full control effect.
# Cytochrome P450 2C19 (Homo sapiens), sequence (P33261 whole entry, looked up): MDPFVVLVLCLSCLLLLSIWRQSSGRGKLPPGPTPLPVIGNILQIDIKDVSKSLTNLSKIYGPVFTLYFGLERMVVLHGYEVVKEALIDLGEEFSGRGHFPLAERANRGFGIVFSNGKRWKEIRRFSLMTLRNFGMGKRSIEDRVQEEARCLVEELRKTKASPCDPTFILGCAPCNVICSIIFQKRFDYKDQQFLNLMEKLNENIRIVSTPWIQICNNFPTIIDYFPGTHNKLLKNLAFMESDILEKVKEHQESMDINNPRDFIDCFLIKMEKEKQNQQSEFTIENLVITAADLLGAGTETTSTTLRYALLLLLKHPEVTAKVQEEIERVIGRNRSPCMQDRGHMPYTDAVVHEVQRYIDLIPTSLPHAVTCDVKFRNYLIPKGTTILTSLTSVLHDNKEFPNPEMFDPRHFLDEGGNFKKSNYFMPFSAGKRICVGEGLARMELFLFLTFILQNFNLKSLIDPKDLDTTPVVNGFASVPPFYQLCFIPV
SMILES,AC50,"activity, negative = inhibition"
O=C(N1CCOCC1)N1CCN(c2ccccc2)CC1,14.1 µM (active),–
O=C(Cn1cc(C(=O)c2ccco2)c2ccccc21)NCc1ccco1,2.24 µM (active),–
c1ccc(CSc2ncnc3c2sc2nc(N4CCOCC4)c4c(c23)CCCC4)cc1,7.08 µM (active),–
CC(C)[C@H](NC(=O)OC(C)(C)C)[C@@H](O)CC(=O)OC(C)(C)C,–,-17.9% [at 11.4 µM]
O=C(Nc1ccccc1N1CCOCC1)c1ccccc1[N+](=O)[O-],inactive,–
O=C(Oc1ccccc1)N1CCC2(CC1)CCN(c1ccccc1)CC2,inactive,–
Cc1ccc(C(=O)N/C(=C\c2ccc([N+](=O)[O-])cc2)C(=O)NCCc2ccccc2)cc1,2 µM (active),–
CO[C@@H]1/C=C\CC(=O)N[C@@H](C)C(=O)OC[C@@H](OC)[C@H](C)CCCC(=O)OC[C@H]1C,–,-3.19% [at 11.4 µM]
COc1ccc(C(=O)N2CCC[C@@]3(CCN(C(=O)Nc4ccccc4)C3)C2)cc1,inactive,–
CNC(=S)NNC(=O)c1sccc1OCc1ccc(C)cc1,5.01 µM (active),–
Cc1ccc(S(=O)(=O)Oc2cc(S(=O)(=O)O)cc3cc(S(=O)(=O)O)cc(N)c23)cc1,–,7.86% [at 11.4 µM]
N#CCSc1nc2ccc(N3CCCCC3)cc2c(=O)n1Cc1ccccc1,7.94 µM (active),–
COCCN1CN=C(Nc2nc3ccccc3s2)NC1,14.1 µM (active),–
N#CCCn1c(=O)c(-c2cccc(C#N)c2)nc2cnc(N3CCOCC3)nc21,inactive,–
c1ccc(CNc2cc(-c3ccoc3)ncn2)cc1,inactive,–
CCn1cc(C(=O)O)c(=O)c2cc(F)c(N3CCN[C@@H](C)C3)c(F)c21,inactive,–
COC(=O)C(NNc1ccccc1)(NC(=O)c1ccccc1F)C(F)(F)F (centres undefined),2.24 µM (active),–
Cc1cccc(C(=O)N/N=C/c2ccc(OCC(=O)N3CCCCC3)cc2)c1,inactive,–
COc1ccc2c(c1)C(=O)N(c1ccccc1)C(=O)C2,11.2 µM (active),–
CC(C)NC(=O)N1CC2(CCN(C(=O)c3cc(C(F)(F)F)cc(C(F)(F)F)c3)CC2)C1,inactive,–

SMILES,AC50,"activity, negative = inhibition"
COc1cccc(-c2cncnc2NCc2ccccc2)c1,1.58 µM (active),–
c1ccc(-c2ccc(C3=Nn4c(Cn5nnc6ccccc65)nnc4SC3)cc2)cc1,14.1 µM (active),–
COc1ccc(CNc2ncncc2-c2ccccc2OC)c(OC)c1,2 µM (active),–
CC(=O)c1c(C(C)=O)c(C)n(NC(=O)c2ccccc2Cl)c1C,inactive,–
CN1CCN(c2ncc3nc(-c4cn(C)c5ccccc45)c(=O)n(-c4ccccc4)c3n2)CC1,inactive,–
CCCCCOc1ccc(C(=O)NCC2(c3ccccc3)CCOCC2)cc1,7.94 µM (active),–
N=C(N)N1CCc2ccccc2C1,inactive,–
CC(=O)OC[C@H]1O[C@@H](O/N=C(\C)CCN2CCCc3nc(C)c(C)cc32)[C@H](OC(C)=O)[C@@H](OC(C)=O)[C@H]1OC(C)=O,–,-24.1% [at 11.4 µM]
CCOC(=O)C[n+]1c(C)sc2ccc(OC)cc21,5.01 µM (active),–
COc1cc2c(cc1NC(=O)Nc1ccccc1)oc1ccccc12,3.55 µM (active),–
O=C(COc1cccc2ccccc12)N1c2ccccc2CCc2ccccc21,0.447 µM (active),–
COc1ccc(C(=O)N2CCC3(CCCN(CC(C)C)C3)CC2)cc1,inactive,–
O=C1C(=O)c2ccccc2C(O)=C1C(CCc1ccccc1)C1=C(O)c2ccccc2C(=O)C1=O,–,21.7% [at 11.4 µM]
COc1ccc(Br)c2c1C[C@H](C(=O)O)CC2,–,39.7% [at 11.4 µM]
Cc1nc(SCC(=O)c2cc3ccccc3oc2=O)c(C#N)c(C)c1C(=O)Nc1ccccc1,inactive,–
CCc1c(C)nc2ncnn2c1NCCc1ccc(OC)cc1,3.55 µM (active),–
O=C(c1ccco1)N1CCC2(CC1)CN(C(c1ccccc1)c1ccccc1)C2,inactive,–
CCCCCCCCSc1nnc(CSc2nc3nc(C)cc(C)n3n2)o1,7.94 µM (active),–
CCOc1ccc(-n2c(SCC(=O)Nc3ccc(OC)cc3)nc3c(c2=O)SCC3)cc1,7.08 µM (active),–
S=C(Nc1ccccc1)Nc1ccccc1C#Cc1ccccc1,3.16 µM (active),–

SMILES,AC50,"activity, negative = inhibition"
Cc1noc(C)c1C(=O)N1CCC2(CCCN(Cc3ccccc3)C2)CC1,inactive,–
O=C(CCCCC(=O)Nc1c(I)cc(I)c(C(=O)O)c1I)Nc1c(I)cc(I)c(C(=O)O)c1I,inactive,–
c1ccc(-c2cccc(N3CC4(CCNCC4)C3)c2)cc1,inactive,–
O=C(CSCc1ccccc1Cl)NNC(=O)c1ccccc1,5.01 µM (active),–
Nc1cc(Cl)ccc1Oc1ccc(Cl)cc1,0.562 µM (active),–
CC#C[C@]1(O)CC[C@H]2[C@@H]3CCC4=CC(=O)CCC4=C3[C@H](c3ccc(N(C)C)cc3)C[C@@]21C,7.94 µM (active),–
Cc1ccc(N2C(=O)c3n[nH]c(C)c3C2c2ccccn2)cc1 (centres undefined),inactive,–
CC(C)c1ccc(NC(=O)N(CCc2nc3ccccc3[nH]2)C2CCCC2)cc1,7.08 µM (active),–
Cc1noc(C)c1-c1nc(Nc2ccc(F)cc2)c2ccccc2n1,3.16 µM (active),–
COc1ccc(CCNC(=O)CCN2C(=O)C(C)Oc3ccc(C)cc32)cc1OC (centres undefined),20 µM (active),–
O=C(O)[C@@H]1CCCN1Cc1cc2ccccc2c2ccccc12,–,31.6% [at 11.4 µM]
C[C@@]1(C(NC(=O)c2ccc(-c3ccccc3)cc2)c2ccc(Cl)cc2)C[C@H]1C1CCCCC1 (some centres undefined),inactive,–
CCOC(=O)C(NC(C)=O)C(=O)O (centres undefined),inactive,–
CN1CC[C@@]2(CCN3CCc4c(oc5ccccc45)[C@@H]3C2)N(C)C1=O,inactive,–
Cc1ccc(-n2ccc(=O)c(-c3ccnc(SCc4cccc(Cl)c4)n3)n2)cc1,3.55 µM (active),–
O=C(O)c1cc(=O)c2c(OCC(O)COc3cccc4oc(C(=O)O)cc(=O)c34)cccc2o1,–,-4.86% [at 25.6 µM]
CC[C@H](NC(=O)c1c(C)c(-c2ccccc2)nc2ccccc12)c1ccccc1,inactive,–
CN1CCN(c2ncnc3ccc(-c4ccccc4C#N)cc23)CC1,inactive,–
O=C(CSc1nc2ccccc2o1)Nc1ccccc1N1CCCCCC1,15.8 µM (active),–
